Screening results (PubChem BioAssay)
RVFV N-RNA FP – blocks Rift Valley Fever Virus nucleoprotein binding to RNA. P21700. RVFV N-RNA binding, fluorescence polarization; active compounds read low. % bound, % (no concentration beside the values). 20,000 compounds, 0.1% hits; in the data active = % bound below about 75%
Target sequence (P21700 whole entry, looked up): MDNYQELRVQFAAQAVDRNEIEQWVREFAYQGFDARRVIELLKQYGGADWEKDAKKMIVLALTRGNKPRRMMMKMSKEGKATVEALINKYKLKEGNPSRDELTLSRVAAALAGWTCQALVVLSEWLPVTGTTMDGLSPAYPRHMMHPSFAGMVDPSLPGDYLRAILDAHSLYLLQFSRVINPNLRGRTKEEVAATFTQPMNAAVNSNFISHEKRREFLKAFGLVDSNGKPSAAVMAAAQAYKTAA
* marks the source's active call; other numbers are inactive results. The sample as a whole holds a higher share of hits than the screen did.

SMILES | RVFV N-RNA FP
CCN(CC)Cc1c(O)ccc2cc(-c3ccc(OC)c(OC)c3)c(=O)oc12 | 92.8
COc1ccc(C2=CC(=O)C=CC2=O)cc1 | 52.0*
NC(=O)CSc1ccc(-c2ccc3c(c2)OCO3)nn1 | 92.7
COc1ccccc1-n1c(CNC(=O)c2ccccc2)n[nH]c1=S | 92.0
O=C(NCc1ccco1)C(=S)N1CCOCC1 | 97.6
O=C(CSc1nnc2[nH]c(=O)ccn12)N1CCc2ccccc21 | 94.6
Cc1cccc(C(=O)NC(=S)Nc2ccc(N3CCN(C)CC3)cc2)c1 | 98.3
COC(=O)/C=C/S(=O)(=O)c1ccc2ccccc2c1 | 89.8
CCN(CC)Cc1c(O)ccc2c1O/C(=C\c1ccccc1Cl)C2=O | 50.7*
Cc1ccc(N2CC(NC(=O)N(C)C3CCN(C)CC3)CC2=O)cc1C (centres undefined) | 99.8
[O-]/[N+](=C/c1ccc(C(F)(F)F)cc1)c1ccccc1 | 93.5
O=C1/C(=C/c2ccccc2)Oc2c1ccc(O)c2CN1CCCC1 | 106.2
Brc1ccc(-c2nnc3sc(CN4CCc5ccccc54)cn23)cc1 | 92.9
COc1ccc(NCC(=O)Nc2ccc(F)cc2)cc1 | 82.3
CC(C)(C)C(=O)CC(O)(c1ccccc1)C(F)(F)F (centres undefined) | 102.2
O=C1C=CC(=O)C(c2ccc(C(=O)O)cc2)=C1 | 52.1*
CCOC(=O)/C(C#N)=C/c1ccc(-c2cccs2)s1 | 18.8*
O=C(NCCCc1ccccc1)NC1CC(=O)N(c2ccc(F)cc2)C1 (centres undefined) | 94.4
COc1cc(C=NCCN=Cc2ccc(O)c(OC)c2)ccc1O | 90.5
CCOC(=O)Cn1c(=NC(=O)C2COc3ccccc3O2)sc2cc(NC(C)=O)ccc21 (centres undefined) | 104.7
